In PubChem BioAssay (NCI) one finds growth data, which are given here for 9 compounds.

Holding throughout (test): NCI-60 one-dose screen, 48 h (100 = growth as untreated, 0 = no growth, -100 = all killed)
Holding throughout (conditions): 10 µM unless noted

Experiment [1] relates to NCI-H23 lung.
Experiment [2] has as its system NCI-H322M lung.
Experiment [3] concerns HOP-62 NSCLC.
For experiment [4], the system named is NCI-H460 lung.
Experiment [5] has as its system HOP-92 NSCLC.
The test system of experiment [6] is NCI-H522 lung.
Experiment [7] concerns A549/ATCC NSCLC.
Experiment [8] has as its system 786-0 renal.
The test system of experiment [9] is COLO 205 colon.
Experiment [10] has as its system DU-145 prostate.
In experiment [11] the test system is K-562 leukemia.
The subject of experiment [12] is MALME-3M melanoma.
Experiment [13] deals with MDA-MB-231 breast.
The test system of experiment [14] is RXF 393 renal.
In experiment [15] the test system is SF-268 CNS.
The test system of experiment [16] is SF-295 CNS.
Experiment [17] deals with SF-539 CNS.
Experiment [18] has as its system UACC-257 melanoma.
The subject of experiment [19] is M14 melanoma.
The test system of experiment [20] is NCI-H226 lung.

The structures appear in SMILES notation. This is part of a sample that, as a whole, favours compounds with a hit. Of some 83,000 tested, about 20% had one in any assay.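 For each line, cells grew in 96-well plates with the test compound present at a single concentration for 48 hours.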 A number with no mark means an inactive call. Activity calls are given as the source filed them. Rule for the calls: active = growth percent below 10; inactive = the rest.

With `COc1ccc(NC(=O)Nc2ccc(-c3ccc(OC)c(OC)c3)nc2C)cc1`, the growth was 67.4% in experiment [1]; 87% in [2]; 56.5% in experiment [3]; 17.6% in experiment [4]; 73.4% in [5]; 49.9% in experiment [6]. Also, the growth in experiment [7] was 57%; in experiment [8] it was 11.1%; in [9] it was 91.9%; in experiment [10] it was 72.2%; in experiment [11] it was 73.2%; in [12], 44.1%. Also, the growth in [13] is 40.5%; in [14], 58.2%; in experiment [15], 59.2%; in experiment [16], 102%; in experiment [17], 70.6%; in experiment [18] it was 55.5%. For the same compound, in experiment [19], the growth was 72.1%.

For `Cc1cccc(CC(=O)c2ccccc2)n1`, the growth in experiment [1] was 94.5%; in experiment [2], 87.3%; in experiment [3], 78.4%; in experiment [4] it was 95.7%; in [5], 82.2%; in [6], 80.9%. For the same compound, the growth in [7] was 74.2%; in [8], 94.4%; in experiment [9], 103%; in experiment [10], 100%; in [11], 81.8%; in experiment [12], 92.1%. The growth in experiment [13] is 89%; in experiment [14] it was 91%; in experiment [15] it was 95.5%; in [16], 85.4%; in experiment [17], 96.8%; in experiment [18] it was 92.7%. For the same compound, the growth in [19] was 85.5%.

In the case of `O=C(c1ccccc1)[C@H]1[C@@H]2CCCN2[C@]2(C(=O)Nc3ccc(F)cc32)[C@]12C(=O)Nc1ccccc12`, the growth is 93.3% in experiment [1]; 97% in experiment [2]; 86.8% in [3]; 93.6% in experiment [4]; 54.9% in experiment [5]; 73.5% in experiment [6]. Also, the growth in [7] was 75.2%; in experiment [8], 87.7%; in [9], 93.8%; in [10], 94%; in experiment [12], 125%; in experiment [13], 75.5%. The growth in experiment [14] was 81.9%; in [15], 90.2%; in experiment [16], 97.6%; in [17], 90.1%; in experiment [18] it was 83.3%; in experiment [19], 85.2%.

As to `COc1ccc2c(c1)O/C(=C/c1ccc(OCC(=O)Nc3ccc(S(N)(=O)=O)cc3)cc1)C2=O`, the growth is 86.9% in [20]; 97.8% in [2]; 104% in experiment [3]; 101% in experiment [4]; 91.4% in [5]; 80.7% in experiment [6]. Further, the growth in experiment [7] is 88.5%; in [8], 96.7%; in experiment [9], 114%; in experiment [10] it was 101%; in experiment [11], 85.7%; in experiment [12], 111%. The growth in [13] was 94.7%; in [14], 97.2%; in experiment [15] it was 94.8%; in [16], 106%; in [17], 97.7%; in [18], 102%. Besides, the growth in experiment [19] is 102%.

`CCc1cccc(C)c1NC(=O)c1sc2nc3c(cc2c1N)CCCCC3`: the growth is 50.7% in experiment [20]; 41.4% in experiment [2]; 36.9% in [3]; 13.3% in experiment [4]; 72.2% in experiment [5]; -9.98% (active) in experiment [6]. The growth in experiment [7] is 32.9%; in experiment [8] it was 44.8%; in [10] it was 13.2%; in experiment [11] it was 9.14% (active); in experiment [12] it was 47%; in experiment [13], 35.6%. Besides, the growth in [14] is 11.6%; in experiment [15], 56.5%; in experiment [16], 27%; in experiment [17], 11.1%; in [18] it was 71.7%; in experiment [19] it was 3.86% (active).

For `CCn1c(SCC(=O)c2ccc(Br)cc2)nnc1-c1cc2c([nH]c3ccccc32)c(-c2cccc(O)c2)n1`, the growth in experiment [20] is 94.4%; in experiment [2], 79.2%; in experiment [3], 67.6%; in experiment [5], 95.2%; in experiment [6], 49.2%; in [7], 41%. Also, the growth is 32.9% in experiment [8]; 108% in experiment [9]; 85.3% in experiment [10]; 64.6% in experiment [12]; 75.4% in experiment [13]; 1.81% (active) in [14]. In addition, the growth in [15] was 72.5%; in experiment [16] it was 41.1%; in [17] it was 60.9%; in [18], 83.8%; in experiment [19] it was 72.2%.

Regarding `C=C1C(=O)O[C@H]2[C@H]1CC/C(C(=O)NCCOCCOCC(=O)Nc1ccc(OC)c(C(N)=O)c1O)=C\CC[C@@]1(C)O[C@@H]21`, the growth was 80.7% in [20]; 94.2% in experiment [2]; 91.8% in experiment [3]; 106% in [4]; 92.5% in experiment [5]; 26.1% in [6]. In addition, the growth was 84.4% in experiment [7]; 94.3% in experiment [8]; 73.7% in experiment [9]; 101% in experiment [10]; 82.6% in experiment [11]; 86.9% in experiment [12]. In addition, the growth is 100% in experiment [13]; 59.6% in experiment [14]; 89.4% in [15]; 104% in experiment [16]; 90.7% in experiment [17]; 69.4% in [18]. In [19], the growth was 99.3%.

On to `COC(=O)c1oc2c(C(=O)/C=C/c3ccc(OC)cc3)c(OCCN3CCOCC3)ccc2c1C`, for which the growth in experiment [20] was -5.76% (active); in experiment [2], 0.995% (active); in [3], -6.52% (active); in experiment [5] it was -44.8% (active); in [6], -20% (active); in experiment [7], 2.83% (active). Further, the growth in experiment [8] was -6.7% (active); in experiment [9], -20.9% (active); in experiment [10], 1.8% (active); in experiment [11], -37.3% (active); in experiment [12] it was -14.1% (active); in [13], 3.21% (active). Also, the growth in [14] is -64.4% (active); in experiment [15], 11.5%; in [16], 18.3%; in [17], -34% (active); in [18], 55.5%; in experiment [19] it was 11.5%.

For `O=C(Nc1ccc(-n2ccc3c(NC(=O)c4ccccc4)ncnc32)cc1)c1ccc(Cl)c(C(F)(F)F)c1`, the growth is 32.3% in experiment [20]; 44.1% in [2]; 45.6% in experiment [3]; -30.5% (active) in experiment [4]; 89.4% in experiment [5]; 11.3% in experiment [6]. For the same compound, the growth is -40.8% (active) in experiment [7]; 54.9% in experiment [8]; 33.3% in [9]; 23.1% in experiment [10]; 7.82% (active) in experiment [11]; 26.9% in experiment [12]. For the same compound, the growth in experiment [13] is 12.2%; in experiment [14], 19%; in experiment [15] it was 18.7%; in experiment [16] it was 11.7%; in experiment [17], 31.9%; in [18], 46%. The growth in experiment [19] was 9.79% (active).
